# Assay results: PubChem BioAssay (NCI)
# About 83,000 compounds went through this panel and 20% of them were active in at least one assay; those are over-represented in the sample as a whole.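 Plates (96-well) were seeded with cells, treated with compound at one concentration, and incubated for 48 hours before percent growth was determined.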 A number with no mark means an inactive call. The source made the active and inactive calls. Rule for the calls: active = growth percent below 10; inactive = the rest.
# Experiments:
# Assay in all cases: NCI-60 one-dose screen, 48 h (100 = growth as untreated, 0 = no growth, -100 = all killed)
# Conditions in all cases: 10 µM
# [1] = system: SK-MEL-2 melanoma
# [2] = system: EKVX NSCLC
# [3] = system: UO-31 renal
# [4] = system: TK-10 renal
# [5] = system: ACHN renal
# [6] = system: CAKI-1 renal
# [7] = system: A498 renal
# [8] = system: CCRF-CEM leukemia
# [9] = system: MOLT-4 leukemia
# [10] = system: SR leukemia
# [11] = system: RPMI-8226 leukemia
# [12] = system: OVCAR-8 ovarian
# [13] = system: OVCAR-5 ovarian
# [14] = system: OVCAR-4 ovarian
# [15] = system: SK-OV-3 ovarian
# [16] = system: IGROV1 ovarian
# [17] = system: OVCAR-3 ovarian
# [18] = system: HS 578T breast
# [19] = system: NCI/ADR-RES ovarian
# [20] = system: SN12C renal
SMILES,growth [1],growth [2],growth [3],growth [4],growth [5],growth [6],growth [7],growth [8],growth [9],growth [10],growth [11],growth [12],growth [13],growth [14],growth [15],growth [16],growth [17],growth [18],growth [19],growth [20]
CCN(CC)c1ccc(/C=C/C2=[N+](C)c3ccccc3C2(C)C)c(C)c1,-12.7% (active),10.6%,8.27% (active),9.49% (active),5.97% (active),15.5%,3.94% (active),4.91% (active),-20.4% (active),-14.6% (active),-25.7% (active),8.1% (active),30.6%,18.4%,-6.99% (active),31.8%,8.86% (active),41.8%,33.4%,–
COc1ccc2oc(=O)cc(C3c4ccc([nH]4)C(c4cc(=O)oc5ccc(OC)cc45)c4ccc([nH]4)C(c4cc(=O)oc5ccc(OC)cc45)c4ccc([nH]4)C(c4cc(=O)oc5ccc(OC)cc45)c4ccc3[nH]4)c2c1 (stereo not given),1.72% (active),27.8%,-44.9% (active),-32.1% (active),1.03% (active),-22.1% (active),-17.4% (active),0.0782% (active),-8.61% (active),-15.9% (active),-6.88% (active),-10.9% (active),3.08% (active),0.347% (active),0.72% (active),19.7%,-85.2% (active),8.18% (active),5.87% (active),–
O=C(NNC(=O)c1ccncc1)Nc1ccc([N+](=O)[O-])cc1,95.8%,91.6%,–,106%,101%,96.5%,115%,107%,81.2%,91.9%,102%,105%,108%,108%,104%,120%,103%,–,96.4%,114%
Cc1ccc(-n2c(-c3cc4c([nH]c5ccccc54)c(-c4cccc(O)c4)n3)n[nH]c2=S)cc1,-48.1% (active),19.4%,30.9%,24.9%,32.6%,7.33% (active),-40% (active),7.56% (active),0.747% (active),-21.8% (active),-14.1% (active),0.787% (active),50.1%,26.4%,-14.5% (active),-3.48% (active),-36.1% (active),23.4%,61.7%,–
CC(C)(C)c1ccc(OCCCCCCN2CCNCC2)cc1,82%,69.9%,72.8%,90.8%,70.6%,75.9%,86.1%,12%,31.3%,-8.37% (active),0.146% (active),89.7%,82.2%,72%,86.4%,80.8%,82.1%,72.4%,79.7%,–
CCCCCc1cc[n+](CC(=O)c2ccc(Cl)cc2)cc1,109%,93.1%,91.2%,98.4%,99%,92.5%,63.1%,102%,92.7%,86%,91.5%,98.8%,71.4%,96.3%,99.1%,86.5%,59.8%,95.9%,99.7%,–
CCC(CCNc1cc(OC)cc2cccnc12)CN1C(=O)c2ccccc2C1=O (stereo not given),108%,95.5%,94.7%,119%,102%,92.8%,117%,99.3%,108%,109%,95.1%,109%,111%,16.9%,95.7%,113%,106%,177%,89.9%,–
Cc1cc(=O)oc2cc(OCc3cn(CC(O)CO)nn3)ccc12 (stereo not given),115%,97%,–,105%,105%,109%,-3.54% (active),92.5%,98.6%,97.9%,92.9%,103%,113%,116%,100%,107%,117%,–,105%,102%
CC(C)c1[nH]nc2c(NCc3ccc(-c4ccccn4)cc3)nc(SCCN)nc12,-82.1% (active),1.6% (active),0.673% (active),-2.72% (active),6.26% (active),25.6%,-69.5% (active),-0.568% (active),-0.423% (active),-7.09% (active),-16.7% (active),10.9%,13.6%,-3.8% (active),3.32% (active),10.3%,5.51% (active),11.1%,48%,–
CCN(CCCNC(=O)Cc1cc(=O)oc2cc(N(C)C)ccc12)CCNc1ccnc2cc(Cl)ccc12,117%,99.8%,84.7%,87.4%,78.6%,106%,81.5%,53.9%,44.4%,1.46% (active),54.7%,83.9%,109%,81.7%,116%,94%,106%,98.3%,109%,–
Clc1cc(Cl)c(Cl)c(-c2nc(-c3cccnc3)cs2)c1,99.3%,93.2%,–,82.6%,61.5%,48.7%,–,62.6%,56.9%,9.83% (active),40%,78.8%,79.6%,68.7%,102%,49.6%,71.7%,98.9%,85.1%,94.2%
N#CN1CC[C@H](C(=O)Nc2ncc(-c3ccncc3)s2)C1,-36.1% (active),1.46% (active),8.4% (active),-24.9% (active),6.59% (active),10%,-49.4% (active),7.15% (active),-20.4% (active),1.53% (active),7.02% (active),2.72% (active),5.32% (active),3.57% (active),2.96% (active),12.5%,-22.1% (active),2.54% (active),5.43% (active),–
CCOC(=O)Nc1ccc2c(c1)C(=O)N(CC)c1ccccc1O2,14.6%,32.8%,53.7%,74.8%,35.6%,31.1%,-4.82% (active),13.5%,14.5%,8.37% (active),12.4%,7.22% (active),74%,43.7%,23.2%,32.1%,-7.48% (active),46%,8.14% (active),–
COc1ccc(COC(=O)CC(C)C)cc1,101%,101%,93.5%,90.6%,105%,98.7%,117%,102%,98.8%,97.1%,103%,96.1%,100%,109%,102%,106%,105%,104%,98.8%,–
Cc1cc(O)c(C2=NN(c3ccc(S(N)(=O)=O)cc3)C(c3ccc(N(C)C)cc3)C2)c(C)c1Cl (stereo not given),92.5%,51.1%,–,113%,88.6%,–,74.3%,28%,27.3%,25.5%,-22.2% (active),75.2%,96.8%,58.8%,106%,34.1%,80.3%,–,85.6%,74.8%
